Experimental data as given in PubChem BioAssay.
Several values for one entry are separate records, joined by “and”; a condition that tells them apart may be missing. Equal values may be shown once. Activity calls are given as the source filed them.

Columns and labels:
[1] = tested on: PRMT1 (protein arginine N-methyltransferase 1); test: small molecules binding arginine methyltransferase PRMT1 – biochemical, small-molecule microarray, 635 nm fluorescence, primary screen (AID 1088); details: higher = more signal;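 also: binding of Prmt1 protein to compounds spotted on small-molecule microarray slides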
[2] = growth effects on S. cerevisiae YJM789 – YJM789 clinical isolate, OD600, 24 h, basal, primary screen (AID 1089); details: higher = more signal, called active from +8 up or from −8 down;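 also: growth of clinical yeast isolate S. cerevisiae YJM 789 seeded 1000 cells per well; test concentration not given here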
[3] = S. pombe growth modifiers, basal conditions – strain 972, OD600, 24 h, no modulator, primary screen (AID 1090);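 also: basal condition with compound alone and no growth modifier present; test concentration not given here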; details: S. pombe 972 growth, higher = more signal, called active from +8 up or from −8 down
[4] = budding yeast growth modifiers under rapamycin – strain BY4716, OD600, 96 h, primary screen (AID 1091); also: test concentration not given here; details: S. cerevisiae BY4716 + rapamycin, higher = more signal, called active from +8 up or from −8 down
[5] = target: Torsin-1A-interacting protein 2 (Homo sapiens) (UniProt Q8NFQ8); test: small molecules binding lysate-expressed LULL1 – cell lysate, human LULL1 lysate, 635/667 nm fluorescence, primary screen (AID 1092); details: small-molecule microarray, hLULL1 lysate binding, 635 nm fluorescence; higher = more signal;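 also: probe is lysate of COS7 cells overexpressing human LULL1; score merges per-feature 667 nm fluorescence with signal-to-noise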
[6] = optical density change of DRC41 E. coli – strain DRC41, OD650, 24 h, E. coli filamentation project, primary screen (AID 1093);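 also: MC1000 strain lacking acrAB efflux and sulA so SOS filamentation is blocked; test concentration not given here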; details: E. coli DRC41 growth, higher = more signal, called active from +8 up or from −8 down
[7] = probe aLefty2 binding to arrayed compounds – biochemical, biotinylated probe, 635/667 nm fluorescence, primary screen (AID 1094); details: small-molecule microarray, higher = more signal;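 also: score merges spot fluorescence near 667 nm with spot signal-to-noise ratio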
[8] = tested on: Noggin (protein binding on small-molecule microarray); test: small molecules binding Noggin protein – biochemical, 635/667 nm fluorescence, primary screen (AID 1095); details: 635 nm fluorescence, higher = more signal;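 also: score merges 667 nm feature fluorescence with signal to noise over triplicate slides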
[9] = target: Neurogenic locus notch homolog protein 3 (Homo sapiens) (UniProt Q9UM47); test: small molecules binding NOTCH3 protein – biochemical, 635/667 nm fluorescence, primary screen (AID 1096); details: small-molecule microarray, 635 nm fluorescence, higher = more signal
[10] = probe aEGFR binding to arrayed compounds – biochemical, biotinylated probe, 635/667 nm fluorescence, primary screen (AID 1097); details: small-molecule microarray, higher = more signal;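 also: probe is a biotinylated anti-EGFR antibody binding compounds printed on slides; score combines fluorescence near 667 nm and signal to noise of each spot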
[11] = tested on: Plasmodium falciparum Sir2 (PF13_0152, Sir2A); test: Plasmodium falciparum Sir2A binding compounds – biochemical, small-molecule microarray, 635 nm fluorescence, primary screen (AID 1098); details: fluorescence 635 nm, higher = more signal;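 also: score merges spot fluorescence intensity with its signal-to-noise ratio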
[12] = probe aDKK1 binding to arrayed compounds – biochemical, biotinylated probe, 635/667 nm fluorescence, primary screen (AID 1099); details: small-molecule microarray, higher = more signal;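 also: score merges 667nm spot fluorescence with signal to noise across triplicate slides; reference of the scale not given here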
[13] = probe aCHRDL2 binding to arrayed compounds – biochemical, biotinylated probe, 635/667 nm fluorescence, primary screen (AID 1100); details: small-molecule microarray, higher = more signal
[14] = change in splice reporter luminescence, either direction, cell-based, HEK293, spliceosome inhibition project, primary screen (AID 1101); details: HEK293 splicing luciferase reporter, 24 h, higher = more signal, called active from +8 up or from −8 down;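 also: HEK293 cells carrying a splicing-competent luciferase reporter gene; test concentration not given here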
[15] = target: Fibroblast growth factor 10 (Homo sapiens) (UniProt O15520); test: compounds binding fibroblast growth factor 10 – biochemical, small-molecule microarray, 635 nm fluorescence, primary screen (AID 1102); details: FGF10 binding, fluorescence 635 nm, higher = more signal
[16] = tested on: glycogen synthase kinase-3 (GSK3A per assay name; protocol says GSK3B); test: compounds binding glycogen synthase kinase-3 – biochemical, small-molecule microarray, 635 nm fluorescence, GSK3A, primary screen (AID 1103); details: fluorescence 635 nm, higher = more signal; also: the record names both GSK3A and GSK3B
[17] = target: Epidermal growth factor receptor (Homo sapiens) (UniProt P00533); test: compounds binding epidermal growth factor receptor – biochemical, small-molecule microarray, 635 nm fluorescence, primary screen (AID 1104); details: EGFR binding, higher = more signal;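 also: score merges 667 nm emission intensity with spot signal to noise over triplicate slides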
[18] = target: Follistatin-related protein 3 (Homo sapiens) (UniProt O95633); test: compounds binding follistatin-related protein 3 – biochemical, small-molecule microarray, 635 nm fluorescence, primary screen (AID 1105); details: FSTL3 binding, higher = more signal;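 also: score merges emission near 667 nm and signal to noise per printed spot across three slides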
[19] = target: Dickkopf-related protein 1 (Homo sapiens) (UniProt O94907); test: small molecules binding DKK1 protein – biochemical, small-molecule microarray, 635 nm fluorescence scan, primary screen (AID 1106); details: higher = more signal;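 also: score merges emission near 667 nm with signal to noise over three replicate slides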
[20] = tested on: Inhibin beta A chain (activin A); test: small molecules binding activin A – biochemical, small-molecule microarray, 635 nm fluorescence scan, primary screen (AID 1107); details: INHBA, higher = more signal;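 also: mouse activin A protein probed at 4.33 µg/mL on printed slides; score merges bound-protein fluorescence near 667 nm with spot signal-to-noise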

Dickkopf-related protein 1 (Homo sapiens), sequence (O94907 whole entry, looked up): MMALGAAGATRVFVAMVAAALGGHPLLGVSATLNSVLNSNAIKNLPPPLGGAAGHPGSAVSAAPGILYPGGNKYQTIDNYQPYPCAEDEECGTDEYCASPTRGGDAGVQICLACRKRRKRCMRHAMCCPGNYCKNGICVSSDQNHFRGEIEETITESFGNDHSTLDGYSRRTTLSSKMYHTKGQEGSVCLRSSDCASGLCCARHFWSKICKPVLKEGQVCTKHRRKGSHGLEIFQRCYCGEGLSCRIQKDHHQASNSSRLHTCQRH
Torsin-1A-interacting protein 2 (Homo sapiens), sequence (Q8NFQ8 whole entry, looked up): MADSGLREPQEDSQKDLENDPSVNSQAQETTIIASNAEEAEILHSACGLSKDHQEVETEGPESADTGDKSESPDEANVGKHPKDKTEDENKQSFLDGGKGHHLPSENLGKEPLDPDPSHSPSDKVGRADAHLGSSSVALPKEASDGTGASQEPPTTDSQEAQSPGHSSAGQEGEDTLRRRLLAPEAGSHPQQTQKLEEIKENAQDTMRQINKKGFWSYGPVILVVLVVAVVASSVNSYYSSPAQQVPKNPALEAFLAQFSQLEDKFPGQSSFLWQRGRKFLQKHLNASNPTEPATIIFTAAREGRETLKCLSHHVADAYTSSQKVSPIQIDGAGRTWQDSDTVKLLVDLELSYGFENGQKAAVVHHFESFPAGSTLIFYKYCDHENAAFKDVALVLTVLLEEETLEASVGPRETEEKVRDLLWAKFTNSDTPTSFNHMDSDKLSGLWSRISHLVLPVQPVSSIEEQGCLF
Follistatin-related protein 3 (Homo sapiens), sequence (O95633 whole entry, looked up): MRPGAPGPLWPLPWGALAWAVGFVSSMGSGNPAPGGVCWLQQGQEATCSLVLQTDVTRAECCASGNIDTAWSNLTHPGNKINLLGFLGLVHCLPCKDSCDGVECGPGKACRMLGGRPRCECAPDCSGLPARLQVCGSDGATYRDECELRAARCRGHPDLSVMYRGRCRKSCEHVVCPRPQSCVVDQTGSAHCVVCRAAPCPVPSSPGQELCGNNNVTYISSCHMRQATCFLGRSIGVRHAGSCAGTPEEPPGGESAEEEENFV
Epidermal growth factor receptor (Homo sapiens), sequence (P00533 whole entry, looked up): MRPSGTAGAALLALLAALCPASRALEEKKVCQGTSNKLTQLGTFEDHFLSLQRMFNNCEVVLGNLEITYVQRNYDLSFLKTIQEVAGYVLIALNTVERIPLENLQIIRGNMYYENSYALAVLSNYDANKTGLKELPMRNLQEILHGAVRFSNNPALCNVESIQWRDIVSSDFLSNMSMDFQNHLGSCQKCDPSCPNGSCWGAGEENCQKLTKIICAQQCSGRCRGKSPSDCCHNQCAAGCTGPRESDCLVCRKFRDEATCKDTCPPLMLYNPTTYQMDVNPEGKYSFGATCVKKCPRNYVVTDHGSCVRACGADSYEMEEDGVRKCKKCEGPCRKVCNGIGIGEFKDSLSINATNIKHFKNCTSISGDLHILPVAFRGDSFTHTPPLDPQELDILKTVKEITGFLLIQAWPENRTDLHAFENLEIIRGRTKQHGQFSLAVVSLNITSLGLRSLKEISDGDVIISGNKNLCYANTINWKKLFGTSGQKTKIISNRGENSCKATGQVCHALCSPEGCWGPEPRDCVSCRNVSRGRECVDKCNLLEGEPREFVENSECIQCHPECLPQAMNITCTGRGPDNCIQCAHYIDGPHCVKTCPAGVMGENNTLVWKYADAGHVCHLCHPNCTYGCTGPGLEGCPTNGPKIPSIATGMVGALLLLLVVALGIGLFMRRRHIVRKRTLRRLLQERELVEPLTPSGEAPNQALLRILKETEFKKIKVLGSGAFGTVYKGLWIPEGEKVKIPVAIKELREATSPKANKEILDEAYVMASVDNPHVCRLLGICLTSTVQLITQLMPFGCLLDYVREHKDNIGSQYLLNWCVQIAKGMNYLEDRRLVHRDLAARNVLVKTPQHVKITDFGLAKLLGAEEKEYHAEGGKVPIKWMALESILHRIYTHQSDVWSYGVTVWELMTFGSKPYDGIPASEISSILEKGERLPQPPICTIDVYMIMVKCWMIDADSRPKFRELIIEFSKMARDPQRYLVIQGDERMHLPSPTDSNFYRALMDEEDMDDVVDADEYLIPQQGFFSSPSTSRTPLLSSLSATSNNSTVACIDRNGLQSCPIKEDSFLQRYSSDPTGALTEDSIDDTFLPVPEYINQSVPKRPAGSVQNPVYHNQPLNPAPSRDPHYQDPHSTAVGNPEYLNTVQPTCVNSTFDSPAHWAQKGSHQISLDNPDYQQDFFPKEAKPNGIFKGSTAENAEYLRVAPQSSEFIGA
Neurogenic locus notch homolog protein 3 (Homo sapiens), sequence (Q9UM47 whole entry, looked up): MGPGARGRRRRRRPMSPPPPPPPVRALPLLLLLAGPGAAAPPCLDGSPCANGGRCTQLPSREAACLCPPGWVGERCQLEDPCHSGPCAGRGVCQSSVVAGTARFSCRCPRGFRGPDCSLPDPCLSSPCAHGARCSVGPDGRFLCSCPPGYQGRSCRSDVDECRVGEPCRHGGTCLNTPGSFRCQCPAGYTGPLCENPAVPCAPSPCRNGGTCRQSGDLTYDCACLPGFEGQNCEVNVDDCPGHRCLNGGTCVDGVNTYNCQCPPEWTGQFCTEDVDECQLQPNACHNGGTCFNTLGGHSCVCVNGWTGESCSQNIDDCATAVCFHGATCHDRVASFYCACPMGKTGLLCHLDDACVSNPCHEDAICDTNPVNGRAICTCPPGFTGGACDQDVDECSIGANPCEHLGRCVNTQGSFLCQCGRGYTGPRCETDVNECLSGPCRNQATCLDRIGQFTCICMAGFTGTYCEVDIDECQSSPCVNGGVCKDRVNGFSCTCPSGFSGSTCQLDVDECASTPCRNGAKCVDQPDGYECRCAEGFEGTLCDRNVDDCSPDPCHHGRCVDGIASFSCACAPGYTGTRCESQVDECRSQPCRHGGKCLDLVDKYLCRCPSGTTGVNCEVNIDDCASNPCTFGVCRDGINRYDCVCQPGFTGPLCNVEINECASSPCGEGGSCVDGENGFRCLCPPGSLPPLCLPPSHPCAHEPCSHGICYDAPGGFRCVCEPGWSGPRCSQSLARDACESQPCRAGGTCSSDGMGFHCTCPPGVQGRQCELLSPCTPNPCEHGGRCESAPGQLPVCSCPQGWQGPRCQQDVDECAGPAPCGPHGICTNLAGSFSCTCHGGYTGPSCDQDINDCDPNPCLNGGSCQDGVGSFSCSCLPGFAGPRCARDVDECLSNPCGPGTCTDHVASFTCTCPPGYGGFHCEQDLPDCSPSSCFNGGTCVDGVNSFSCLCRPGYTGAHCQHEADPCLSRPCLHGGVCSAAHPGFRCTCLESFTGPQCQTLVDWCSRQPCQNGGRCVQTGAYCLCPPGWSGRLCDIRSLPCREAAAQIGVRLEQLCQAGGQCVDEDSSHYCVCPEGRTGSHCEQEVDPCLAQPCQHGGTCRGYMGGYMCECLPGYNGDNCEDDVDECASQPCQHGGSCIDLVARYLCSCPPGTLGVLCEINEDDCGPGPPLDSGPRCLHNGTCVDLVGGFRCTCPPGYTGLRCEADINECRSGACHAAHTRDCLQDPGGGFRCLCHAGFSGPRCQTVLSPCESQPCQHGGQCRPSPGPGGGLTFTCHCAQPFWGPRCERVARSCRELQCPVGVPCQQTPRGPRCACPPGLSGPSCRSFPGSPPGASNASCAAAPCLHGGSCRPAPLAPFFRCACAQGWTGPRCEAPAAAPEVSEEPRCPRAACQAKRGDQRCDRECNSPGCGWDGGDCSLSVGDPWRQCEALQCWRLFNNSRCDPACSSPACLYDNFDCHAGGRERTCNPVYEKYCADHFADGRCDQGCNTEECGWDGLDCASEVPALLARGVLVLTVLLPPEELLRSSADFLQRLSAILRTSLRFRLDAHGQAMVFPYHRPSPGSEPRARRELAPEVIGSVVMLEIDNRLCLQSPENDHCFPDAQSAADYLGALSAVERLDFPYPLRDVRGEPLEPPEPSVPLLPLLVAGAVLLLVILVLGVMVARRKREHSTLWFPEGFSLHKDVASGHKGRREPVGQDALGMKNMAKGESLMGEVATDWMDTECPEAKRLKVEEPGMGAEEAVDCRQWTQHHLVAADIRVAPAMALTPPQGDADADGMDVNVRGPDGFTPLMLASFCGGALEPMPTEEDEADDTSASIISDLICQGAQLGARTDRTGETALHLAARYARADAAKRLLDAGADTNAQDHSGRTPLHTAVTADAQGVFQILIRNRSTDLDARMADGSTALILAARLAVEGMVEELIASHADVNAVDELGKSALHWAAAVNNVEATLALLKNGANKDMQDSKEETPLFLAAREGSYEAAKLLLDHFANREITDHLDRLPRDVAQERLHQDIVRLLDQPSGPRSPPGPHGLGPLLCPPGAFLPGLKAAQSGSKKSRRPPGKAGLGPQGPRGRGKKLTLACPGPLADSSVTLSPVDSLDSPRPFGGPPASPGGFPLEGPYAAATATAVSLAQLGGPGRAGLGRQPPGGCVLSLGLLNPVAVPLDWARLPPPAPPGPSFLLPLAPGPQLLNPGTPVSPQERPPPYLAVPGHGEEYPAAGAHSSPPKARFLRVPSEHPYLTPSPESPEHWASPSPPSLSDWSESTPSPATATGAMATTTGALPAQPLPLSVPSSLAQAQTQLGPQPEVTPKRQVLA
Fibroblast growth factor 10 (Homo sapiens), sequence (O15520 whole entry, looked up): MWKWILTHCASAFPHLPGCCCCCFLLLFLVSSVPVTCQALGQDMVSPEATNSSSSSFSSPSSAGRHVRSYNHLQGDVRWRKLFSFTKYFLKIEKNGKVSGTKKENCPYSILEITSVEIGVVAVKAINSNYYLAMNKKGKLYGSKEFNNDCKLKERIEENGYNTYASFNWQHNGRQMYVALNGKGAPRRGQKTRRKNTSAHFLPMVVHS

SMILES	composite z-score [1]	z-score [2]	z-score [3]	z-score [4]	composite z-score [5]	z-score [6]	composite z-score [7]	composite z-score [8]	composite z-score [9]	composite z-score [10]	composite z-score [11]	composite z-score [12]	composite z-score [13]	z-score [14]	composite z-score [15]	composite z-score [16]	composite z-score [17]	composite z-score [18]	composite z-score [19]	composite z-score [20]
CCOC(=O)CCN1C(=O)[C@H]2[C@H]3[C@H](O)[C@H](O)CC(=NNC(=O)OCC)[C@@H]3CC[C@H]2C1=O	0.763	-0.373 (inactive)	-0.769 (inactive)	-0.491 (inactive)	0.45	0.441 (inactive)	0.0634	0.531	0.316	0.095	0.238	-0.0567	-0.0213	0.519 (inactive)	0.283	0.0666	0.209	0.0654	-0.0149	-0.772
C=CCN(CCCC)C(=O)C1N(c2c(Cl)cccc2CO)C(=O)C2C(C(=O)O)C3C=CC21O3 (stereo not given)	-0.502 and 0.174	0.381 (inactive) and 0.588 (inactive)	-0.162 (inactive) and -0.186 (inactive)	0.258 (inactive) and -0.535 (inactive)	-1.27 and 3.03	0.455 (inactive) and 3.02 (inactive)	-0.0948 and -0.113	-2.38 and -0.509	-1.73 and -0.0461	-0.308 and -0.0286	0.934 and -0.194	0.0215 and -0.0881	1.08 and 0.748	-0.786 (inactive) and -0.929 (inactive)	-0.613 and -1.38	-2.1 and -0.938	-1.71 and -1.18	-2.37 and -1.28	-2.46 and -2.71	-1.41 and -0.0137
C[N+](C)(C)CCCCNC(=O)[C@H]1C[C@H]2C(=O)N[C@@H](CCCC[N+](C)(C)C)C(=O)N2[C@H]1c1ccc(O)cc1	1.54 and 1.55	0.877 (inactive) and -0.0113 (inactive)	0.565 (inactive) and 0.352 (inactive)	-1.16 (inactive) and -1.35 (inactive)	-0.296 and -0.656	-0.118 (inactive) and 0.0161 (inactive)	-0.171 and -0.214	1.73 and 1.84	0.97 and 0.969	0.0338 and -0.127	1.3 and 1.94	-0.237 and -0.18	-0.904 and -0.983	0.411 (inactive) and -1.57 (inactive)	1.56 and 1.47	1.31 and 0.668	1.16 and 0.868	1.44 and 1.34	2.03 and 1.92	1.02 and 0.383
C=CCN(C(=O)C1N(C(C)(C)CO)C(=O)C2C(C(=O)O)C3C=CC21O3)C(C)(C)C (stereo not given)	-0.805 and -0.846	0.69 (inactive) and 1.34 (inactive)	0.53 (inactive) and 0.365 (inactive)	0.961 (inactive) and 1.35 (inactive)	-0.139 and 1.91	-0.0599 (inactive) and 0.474 (inactive)	0.003 and 0.146	-2.82 and -3.2	-1.74 and -1.4	-0.347 and -0.228	-0.0242 and 0.712	0.338 and 0.0018	1.06 and 1.01	0.153 (inactive) and -0.231 (inactive)	-0.95 and -1.33	-1.24 and -1.03	-2.18 and -1.68	-2.45 and -2.42	-2.28 and -3.04	-3 and -3.14
